Among the data in PubChem BioAssay (NCI) are growth values, retold here.

Test systems include RPMI-8226 leukemia; OVCAR-8 ovarian; OVCAR-5 ovarian; OVCAR-4 ovarian; SK-OV-3 ovarian; IGROV1 ovarian; OVCAR-3 ovarian; HS 578T breast; NCI/ADR-RES ovarian; T-47D breast.
What all share (assay): NCI-60 one-dose screen, 48 h (100 = growth as untreated, 0 = no growth, -100 = all killed)
Holding throughout (conditions): 10 µM unless noted

This is part of a sample that, as a whole, favours compounds with a hit. Of some 83,000 tested, about 20% had one in any assay.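 Negative percent growth values reflect cell death: -40 means 40% of the cells present at the start died, and -100 means all died.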 A number with no mark means an inactive call. Active and inactive are the calls of the source. Rule for the calls: active = growth percent below 10; inactive = the rest.

For `O=C1C(=O)c2c(nc3ccc(Br)cn23)-c2ccccc21`, the growth is -47.6% (active) with RPMI-8226 leukemia; -90.7% (active) in the assay with OVCAR-8 ovarian; -76.9% (active) in the assay with OVCAR-5 ovarian; -95.1% (active) with OVCAR-4 ovarian; -97.6% (active) in the assay with SK-OV-3 ovarian; -51.5% (active) in the assay on IGROV1 ovarian. For the same compound, the growth was -51.4% (active) in the assay with OVCAR-3 ovarian, -52.2% (active) in the assay on HS 578T breast, -31.4% (active) in the assay with NCI/ADR-RES ovarian and -59.8% (active) in the assay with T-47D breast.

On to `O=C(Nc1ccc2ncnc(Nc3cccc(C(F)(F)F)c3)c2c1)c1cccs1`, for which the growth in the assay on RPMI-8226 leukemia is 40.8%; in the assay on OVCAR-8 ovarian, 49.9%; with OVCAR-5 ovarian, 63.9%; in the assay with OVCAR-4 ovarian it was 33.1%; in the assay with SK-OV-3 ovarian it was 83.7%; in the assay on IGROV1 ovarian it was 32.7%. Besides, the growth was 29.1% in the assay on OVCAR-3 ovarian, 103% in the assay with HS 578T breast, 55.7% in the assay with NCI/ADR-RES ovarian and 32.3% with T-47D breast.

For the compound `[2H]c1cc2c(c([2H])c1F)/C(=C/c1[nH]c(C)c(C(=O)NCCN(CC)CC)c1C)C(=O)N2`, the growth in the assay with RPMI-8226 leukemia is 30.2%; with OVCAR-8 ovarian, 63.1%; in the assay with OVCAR-5 ovarian it was 28.7%; with OVCAR-4 ovarian, 40.6%; with SK-OV-3 ovarian it was 14.5%; with IGROV1 ovarian, 30.4%. In addition, the growth is 73.3% with OVCAR-3 ovarian, 44.9% in the assay on HS 578T breast, 65.7% in the assay on NCI/ADR-RES ovarian and 68.7% in the assay on T-47D breast.

Regarding `NC(=O)c1ccc2nc3c(n2c1)C(=O)C(=O)c1ccccc1-3`, the growth in the assay with RPMI-8226 leukemia is -28.1% (active); in the assay on OVCAR-8 ovarian, -61.2% (active); in the assay on OVCAR-5 ovarian it was -86.4% (active); in the assay with OVCAR-4 ovarian it was -97.3% (active); with SK-OV-3 ovarian, -89.2% (active); with IGROV1 ovarian it was -48.8% (active). For the same compound, the growth in the assay with OVCAR-3 ovarian was -99.2% (active); in the assay on HS 578T breast, -6.37% (active); in the assay with NCI/ADR-RES ovarian, -1.27% (active); with T-47D breast, -46.2% (active).

Consider `NC(=O)CN1C(=O)c2ccccc2C1=O`, for which the growth in the assay with RPMI-8226 leukemia is 105%; with OVCAR-8 ovarian, 103%; with OVCAR-5 ovarian, 102%; with OVCAR-4 ovarian, 110%; in the assay on SK-OV-3 ovarian it was 106%; in the assay on IGROV1 ovarian it was 105%. The growth in the assay with OVCAR-3 ovarian is 106%; in the assay on HS 578T breast it was 104%; in the assay on NCI/ADR-RES ovarian it was 102%; in the assay with T-47D breast, 89.9%.

As to `COc1cc(NC(=O)COc2cc(C)nc3ccc(OC)cc23)cc(OC)c1`, the growth is 81.3% with RPMI-8226 leukemia; 93.6% with OVCAR-8 ovarian; 107% in the assay with OVCAR-5 ovarian; 99% with OVCAR-4 ovarian; 96.3% with SK-OV-3 ovarian; 104% in the assay on IGROV1 ovarian. In addition, the growth in the assay on OVCAR-3 ovarian was 98.9%; in the assay with HS 578T breast it was 95.1%; with NCI/ADR-RES ovarian it was 86.6%; in the assay on T-47D breast, 95.8%.

Take `Fc1ccc(N/N=C/c2ccc(-n3cccn3)cc2)cc1`: the growth with RPMI-8226 leukemia was 97.7%; with OVCAR-8 ovarian it was 101%; in the assay with OVCAR-5 ovarian, 112%; with OVCAR-4 ovarian, 95.6%; in the assay on SK-OV-3 ovarian, 84.6%; with IGROV1 ovarian, 78.3%. Besides, the growth with OVCAR-3 ovarian was 93.6%; with HS 578T breast, 108%; with NCI/ADR-RES ovarian, 87.6%; in the assay with T-47D breast, 86.1%.

Regarding `O=C1CC23OC(C(O)c4ccccc4N12)C1C(c2ccccc2)=NOC13` (stereo not given), the growth in the assay on RPMI-8226 leukemia is 28.5%; in the assay on OVCAR-8 ovarian, 70.4%; in the assay with OVCAR-5 ovarian it was 81.2%; in the assay on OVCAR-4 ovarian, 89.7%; with SK-OV-3 ovarian, 79.9%; with IGROV1 ovarian it was 43.6%. The growth in the assay with OVCAR-3 ovarian is 56.7%; with HS 578T breast, 52.2%; in the assay on NCI/ADR-RES ovarian, 15.8%; in the assay on T-47D breast, 52.8%.

In the case of `CN1CCN(C(=O)[C@@]2(C)CC[C@]3(C)CC[C@]4(C)C(=CC[C@@H]5[C@@]6(C)CC[C@H](OC(=O)c7cccnc7)C(C)(C)[C@@H]6CC[C@]54C)[C@@H]3C2)CC1`, the growth in the assay with RPMI-8226 leukemia was 6.97% (active); in the assay on OVCAR-8 ovarian, 60.2%; with OVCAR-5 ovarian it was 78.7%; in the assay on OVCAR-4 ovarian, 35.2%; in the assay with SK-OV-3 ovarian, 79.3%; in the assay with IGROV1 ovarian, 88.2%. The growth is 80.9% in the assay on OVCAR-3 ovarian, 76.8% in the assay on HS 578T breast, 77.6% in the assay with NCI/ADR-RES ovarian and 57.6% with T-47D breast.

Regarding `CCCCC(=O)Nc1c(C(=O)Nc2ccccc2)sc2nc3c(cc12)C(OC(=O)CCCC)CCC3` (stereo not given), the growth in the assay with RPMI-8226 leukemia was 48.9%; in the assay on OVCAR-8 ovarian, 84.7%; in the assay with OVCAR-5 ovarian, 111%; in the assay with OVCAR-4 ovarian it was 36.7%; with SK-OV-3 ovarian it was 108%; in the assay with IGROV1 ovarian, 99.8%. In addition, the growth is 102% with OVCAR-3 ovarian, 89.5% with HS 578T breast, 79.3% in the assay with NCI/ADR-RES ovarian and 79% in the assay with T-47D breast.

Regarding `COc1cc(NC(=O)Nc2cnc(Nc3ccc(N4CCOCC4)cc3)nc2Oc2ccc(C(F)(F)F)cc2)cc(OC)c1`, the growth is 92.5% in the assay with RPMI-8226 leukemia; 100% in the assay with OVCAR-8 ovarian; 116% with OVCAR-5 ovarian; 111% with OVCAR-4 ovarian; 104% in the assay on SK-OV-3 ovarian; 104% with IGROV1 ovarian. Further, the growth was 110% with OVCAR-3 ovarian, 99.4% with HS 578T breast, 104% in the assay with NCI/ADR-RES ovarian and 98.4% in the assay on T-47D breast.

Take `c1ccc(-c2n(Cc3ccc4ccccc4n3)cc[n+]2Cc2ccc3ccccc3n2)cc1`: the growth is 0.454% (active) with RPMI-8226 leukemia; 33.6% with OVCAR-8 ovarian; 70.5% in the assay with OVCAR-5 ovarian; 32.9% in the assay with OVCAR-4 ovarian; 48.9% in the assay with SK-OV-3 ovarian; 33.9% in the assay on IGROV1 ovarian. In addition, the growth in the assay on OVCAR-3 ovarian was 28.8%; in the assay on HS 578T breast, 60.4%; with NCI/ADR-RES ovarian, 105%; with T-47D breast, 9.75% (active).

`COc1cc(-c2csc(NC(=O)Nc3cc(Cl)cc(Cl)c3)n2)cc(OC)c1OC`: the growth in the assay with RPMI-8226 leukemia is 13.7%; with OVCAR-8 ovarian, 9.3% (active); with OVCAR-5 ovarian it was 39.1%; in the assay on OVCAR-4 ovarian it was -81.4% (active); with SK-OV-3 ovarian, 14.9%; in the assay with IGROV1 ovarian, -59.4% (active). Further, the growth with OVCAR-3 ovarian is -85.9% (active); with HS 578T breast, -18.2% (active); with NCI/ADR-RES ovarian, 5.24% (active); with T-47D breast it was -41.5% (active).

Take `O=C(C[n+]1cccc2cc(Cl)ccc21)c1ccc2c(c1)CCCC2`: the growth in the assay with RPMI-8226 leukemia was 7.65% (active); in the assay on OVCAR-8 ovarian, 25.6%; in the assay on OVCAR-5 ovarian, 28.3%; in the assay with OVCAR-4 ovarian it was 16.2%; in the assay on SK-OV-3 ovarian, 16.9%; in the assay on IGROV1 ovarian, 33.7%. Besides, the growth in the assay with OVCAR-3 ovarian was 0.868% (active); in the assay on HS 578T breast, 37.5%; in the assay with NCI/ADR-RES ovarian, 101%; in the assay on T-47D breast, 2.41% (active).
